Assay results: PubChem BioAssay (NCATS)
Results filed as inconclusive are left out. Active and inactive are the calls of the source. Calls follow the shape of the dose curve; as a rule, active = well fitted inhibition curve with a large enough effect; inconclusive = small, poorly fitted or top-dose-only effect; inactive = flat fitted curve, though single readings scatter.

What was measured:
Test in all cases: qHTS profiling for inhibitors of Plasmodium falciparum proliferation (AID 504749); also: nearly all actives have a fitted effect of over 60% in size
Details in all cases: P. falciparum in erythrocytes, SYBR Green DNA, 72 h; series mostly up to 28.7 µM
CP266 = system: CP266
In short: (§1)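 Readout was DNA-dye fluorescence from lysed cultures, ex 485/em 535 nm. Parasitized red cells had grown 72 h with compound; data scaled between 0.29 uM artemisinin and DMSO wells and corrected using vehicle-only plates.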

CP268 = system: CP268
In short: as §1

CP269 = system: CP269
In short: as §1

CP286 = system: CP286
In short: as §1

CP291 = system: CP291
In short: as §1

CP297 = system: CP297
In short: as §1

CP305 = system: CP305
In short: as §1

CP315 = system: CP315
In short: as §1

CP325 = system: CP325
In short: as §1

CP329 = system: CP329
In short: as §1

CP335 = system: CP335
In short: as §1

DFO2036 = system: DFO2036
In short: as §1

DIV14 = system: DIV14
In short: as §1

DIV17 = system: DIV17
In short: as §1

DIV30 = system: DIV30
In short: as §1

Dd2 = system: Dd2
In short: as §1

ECU = system: ECU
In short: as §1

FAB9 = system: FAB9
In short: as §1

GB4 = system: GB4
In short: as §1

HB3 = system: HB3
In short: as §1

ICS = system: ICS
In short: as §1

JCK = system: JCK
In short: as §1

N140 = system: N140
In short: as §1

P93_24 = system: P93_24
In short: as §1

P94_40 = system: P94_40
In short: as §1

PAD = system: PAD
In short: as §1

PC15 = system: PC15
In short: as §1

PC26 = system: PC26
In short: as §1

PC49 = system: PC49
In short: as §1

SC27B = system: SC27B
In short: as §1

TAB109 = system: TAB109
In short: as §1

TAB113 = system: TAB113
In short: as §1

TAB165 = system: TAB165
In short: as §1

W2 = system: W2
In short: as §1

Measured: Potency

CC(=O)[C@H]1CC[C@H]2C3CC=C4C[C@@H](O)CC[C@]4(C)C3CC[C@]12C (some centres undefined)
inactive: all assays above
